The record followed here is ChEMBL document CHEMBL3988442, “University of Dundee, Small-Polar-MMV Screening Library” (2021).

Among all 69,000 compounds or so, about 950 (1.4%) showed an effect of 50% or more. The sample as a whole holds a higher share of strong results than the screen did.

The test system of the assay is Mycobacterium tuberculosis. The assay can be described thus: Cornell M. t heat shock assay. Note: in the data most compounds retested in dose-response had high values. In kind it is functional, organism-based. Further details: dose or concentration left out as unconfirmed.
On to `NC[C@H]1CC[C@H](C(NC(=O)C2CC2)c2ccccn2)CC1` (stereo partly specified), for which the “Percent Effect” value is given as -11.64%.
The result for `O=C(O)C(F)(F)F.O=C(O)C(F)(F)F.c1cncc(OC[C@]23COC[C@H]2CN(Cc2ccsc2)C3)c1` reads -29.89%.
The result for `CCn1c(CN(C)C)nnc1C1CCN(c2nccc(NC)n2)CC1` reads -31.54%; that for `CN(C)c1ncnc2c1CCN(CC1CCCC1)CC2.O=C(O)C(F)(F)F`, 2.211%; that for `CNC(=O)[C@@H]1[C@@H](OC(=O)Nc2ccccc2)C(=O)N(C)C12CCNCC2`, 60.88%.
The figure for `CCN(CC)Cc1cn2c(n1)CN(C(=O)Cc1ccsc1)CC2.O=C(O)C(F)(F)F` is -4.189%; for `COc1ccc(CN2CCC3(CC2)CC(CC(=O)NC(C)C)CO3)cc1.O=C(O)C(F)(F)F` (stereo unspecified) it is 0.5964%.
On to `Cc1cc(N2CCCC2c2nnc3n2CCCCC3)nc(C)n1` (stereo unspecified), for which the “Percent Effect” value is reported as 66.84%.
The result for `c1ccc2c(c1)CCN(c1nc(-c3ccncc3)nc3c1CCNC3)C2` reads 105.2%; that for `Cc1cnn(CC2CCCN2CC(=O)NCc2ccccn2)c1` (stereo unspecified), -22.46%.
On to `c1ccc(OCc2nc(CNCCn3cccn3)cs2)cc1`, for which the “Percent Effect” value is on record as 46.73%.
For `Cc1ncc(CN2CCc3c(nc(-c4ccccn4)[nH]c3=O)C2)n1C`, the “Percent Effect” value stood at 8.847%.
The figure for `CCC1(CC)Cc2ccccc2-c2nc(NCCCO)[nH]c(=O)c21` is 0.6588%; for `CCCC1CCCN(Cc2csc(-c3ncccn3)n2)CC1` (stereo unspecified) it is 31.96%; for `CCCN(Cc1nc2ccccc2[nH]1)Cc1ccccc1OC` it is 67.04%.
The result for `Cn1cc(C2CC(=O)NC23CCN(Cc2cccc(F)c2)CC3)cn1.O=C(O)C(F)(F)F` (stereo unspecified) reads -23.11%.
The figure for `O=C(O)C(F)(F)F.O=C([C@@H]1CCO[C@@H]2CCN(Cc3ccc(F)cc3)C[C@H]21)N1CCCCO1` is -25.18%; for `O=C(O)C(F)(F)F.O=C(O)C(F)(F)F.c1cncc(O[C@@H]2CC[C@H]3[C@H]2OCCN3C2CCCC2)c1` it is -35.82%.
As to `O=C1CCCN1CCN1CCCC(c2ccn[nH]2)C1` (stereo unspecified), the “Percent Effect” value was 4.433%.
The figure for `CC(Cn1cccn1)NCc1csc(-c2ccsc2)n1` (stereo unspecified) is 22.32%.
The result for `Cc1ccc(O[C@@H]2C[C@H]3CN(Cc4nccn4C)CCN3C2)cc1.O=C(O)C(F)(F)F.O=C(O)C(F)(F)F` reads -24.79%; that for `CC(C)(C)c1n[nH]cc1CNCC1CCN(CC(F)(F)F)C1.Cl` (stereo unspecified), -7.348%; that for `Cl.O[C@@H]1CN(Cc2cccc(F)c2)CC[C@H]1NCc1ccccn1`, 14.29%.
The figure for `CN1CCC2(CC1)CC(NC(=O)c1csnn1)c1ccccc1O2.O=C(O)C(F)(F)F` (stereo unspecified) is 76.95%.
Regarding `CCN(C)c1ncnc2c1CCN(Cc1csc(C)n1)CC2.O=C(O)C(F)(F)F.O=C(O)C(F)(F)F`, the “Percent Effect” value was found to be 2.134%.
In the case of `CCOc1ccc(C(=O)N2CCN(c3nccn3C)CC2)cc1.Cl`, the “Percent Effect” value stood at -17.36%.
The figure for `CC1N(C)C(=O)COC12CCN(Cc1nccs1)CC2.O=C(O)C(F)(F)F` (stereo unspecified) is 2.077%.
For the compound `CCC(=O)N1C[C@@H]2CCN(c3cnccn3)C[C@@H]2C1.O=C(O)C(F)(F)F`, the “Percent Effect” value worked out at -28.75%.
Turning to `CCn1ccc2ccnc(CC3CN(C(=O)Cn4ccnc4C)C3)c21.O=CO`, the “Percent Effect” value is -10.71%.
The figure for `COc1ccccc1CNC(=O)C1=NN(c2ccc(C)cc2)C(=O)CN1` is 73.51%.
For the compound `COCC(=O)N1CC[C@H]2C[C@H](C)O[C@@H]2C1`, the “Percent Effect” value came to 3.806%.
The figure for `Cn1ccnc1-c1noc(NCc2ccccc2)n1` is -11.975%; for `Cc1nc(CN(C)C2CCN(Cc3ccno3)C2)no1` (stereo unspecified) it is -9.493%.
The figure for `Cn1ccnc1CN1CCC2(CC1)COCCN(S(C)(=O)=O)C2.O=C(O)C(F)(F)F` is 17.11%.
The result for `COc1cccc(-c2nc(CNCCc3cccnc3)cs2)c1` reads -0.6336%; that for `CN1CCN(C(=O)c2cnsn2)c2ccc(F)cc21`, 82.14%.
With `CC(NCCn1c(=O)oc2ccccc21)c1ccccn1` (stereo unspecified), the “Percent Effect” value is listed as 5.47%.
The result for `COc1cccc(C(=O)NC(c2ccccn2)[C@H]2CC[C@H](CN)CC2)c1` (stereo partly specified) reads 14.74%; that for `O=C(N1CCCO1)[C@@]12CCO[C@@H]1CCN(Cc1ccc(F)cc1)C2.O=C(O)C(F)(F)F`, -15.72%; that for `CCCC1CCCN(Cc2csc(-c3cnn(C)c3)n2)CC1` (stereo unspecified), 101.6%.
The result for `CCN1Cc2cc(F)ccc2N(C(=O)C2CCC2)CCC1=O` reads 57.03%; that for `Cl.Cl.O=C(NCc1cncc2c1CCN(CC1CCOC1)C2)c1ccco1` (stereo unspecified), 5.54%.
The figure for `O=C(NCc1cccnc1)N[C@H]1CC[C@@]2(CCC(=O)N2CC2CC2)CC1.O=C(O)C(F)(F)F` is 35.19%.
Regarding `O=C(N[C@@H]1CN(Cc2ccccc2)C[C@@H]2CCCO[C@@H]21)C1CC1.O=C(O)C(F)(F)F`, the “Percent Effect” value was -8.331%.
The figure for `O=C(O)C(F)(F)F.O=C(O)C(F)(F)F.O=C1COC2(CCN(Cc3cccnc3)CC2)CN1` is -2.798%; for `Cc1cnn(CC2CCCCN2Cc2ncc(C(C)(C)C)o2)c1` (stereo unspecified) it is -8.099%.
